Compounds without any hit were thinned out: in the full panel of roughly 79,000, 15% have a hit. Unmarked numbers belong to inactive results. The source made the active and inactive calls. No stated cut-off is given here; in the data, active means growth inhibition above about 70%; inactive means the rest.
Key:
[1] = NCI Yeast Anticancer Drug Screen. Data for the rad50 strain (AID 155);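 further: 0% = growth of vehicle-only cultures of the same strain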; details: S. cerevisiae rad50 strain growth inhibition; at 50.0 µM; hits give high values
In short: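 Readout: growth inhibition relative to vehicle-treated cultures. Compound exposure was carried out in a genetically defined yeast strain deficient in DNA damage repair.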

[2] = NCI Yeast Anticancer Drug Screen. Data for the mec2-1 strain (AID 157); details: S. cerevisiae mec2-1 strain, at 50.0 µM, hits give high values
In short: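 Compounds were applied to mec2-1 yeast cells. Their growth was then compared with that of vehicle-treated cultures to give growth inhibition.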

[3] = NCI Yeast Anticancer Drug Screen. Data for the sgs1 mgt1 strain (AID 161);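 further: 0% = growth of cultures given vehicle only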; details: S. cerevisiae sgs1 mgt1 strain, at 50.0 µM, hits give high values
In short: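 Growth of a repair-deficient yeast mutant was monitored after compound treatment and expressed as inhibition relative to vehicle-treated cultures.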

[4] = NCI Yeast Anticancer Drug Screen. Data for the cln2 rad14 strain (AID 165);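 further: 0% = growth equal to vehicle treated cultures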; details: S. cerevisiae cln2 rad14 strain, at 50.0 µM, hits give high values
In short: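 Strain: cln2 rad14 yeast, altered in cell cycle control and DNA damage repair. Read-out: growth inhibition vs vehicle.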

[5] = NCI Yeast Anticancer Drug Screen. Data for the bub3 strain (AID 167); details: S. cerevisiae bub3 mutant strain, at 50.0 µM, hits give high values
In short: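 Readout: yeast growth inhibition, expressed relative to vehicle-only wells. The test organism is a mutant strain from a panel with lesions in DNA repair or checkpoint genes.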

[6] = NCI Yeast Anticancer Drug Screen. Data for the mlh1 rad18 strain (AID 175); details: S. cerevisiae mlh1 rad18 strain growth inhibition; at 50.0 µM; hits give high values
In short: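 A repair-deficient yeast strain is exposed to test compound, and growth is scored relative to vehicle-treated controls.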

Row | SMILES | growth inhibition [1] | growth inhibition [2] | growth inhibition [3] | growth inhibition [4] | growth inhibition [5] | growth inhibition [6]
1 | CC(=O)CC(=NCC(O)CN=C(CC(C)=O)c1ccccc1)c1ccccc1.[Cu] (stereo not drawn) | 10.4% | 8.55% | 5.9% | -18.7% | -11.3% | 25.4%
2 | CN(C)c1nc(Cl)cc2nc(Cl)cn12 | 0.25% | 5.7% | 2.5% | -0.35% | -8.15% | 0.5%
3 | Cc1ccccc1/C=C/C(=O)c1ccccc1 | 45.2% | 24.6% | 40.8% | 1.8% | 11.4% | 20%
4 | COc1ccc(-c2cc(C)n(C3OC(CO)C(O)C(O)C3O)c(=S)c2C#N)cc1 (stereo not drawn) | 23.9% | 8.15% | -9.05% | -19.1% | -0.6% | 13.7%
5 | CCC(Nc1nncs1)Nc1nncs1 | -21.9% | 22.6% | 2.2% | -20.9% | 2.95% | -3%
6 | Cc1ccc(NC(=O)/C(CC(=O)c2sc(Nc3ccccc3Cl)nc2C)=N\Nc2ccc([N+](=O)[O-])cc2[N+](=O)[O-])c(C)c1 | -1% | 17.1% | 4.25% | -12.1% | 4.55% | -4.25%
7 | CNc1ccn(C2OC(CO)C(O)C2SC(C)(C)C)c(=O)n1 (stereo not drawn) | 6.15% | 0.25% | 13.7% | 9.1% | 0.45% | 28.6%
8 | CCNC(=O)NCC | -16.4% | -19.4% | -32.7% | -29.2% | -2% | -3.4%
9 | CN(C)C1CCC(C=C(C2CCC(CC(=O)O)CC2)C2CCC(CC(=O)O)CC2)CC1 (stereo not drawn) | -2.95% | -21.5% | 9.6% | 13.6% | 1.05% | 6.3%
10 | CCCC(=O)c1ccc(O)cc1 | 4.65% | 3.45% | -6.2% | -12.6% | 4.05% | 0.2%
11 | CC(C)=CCNc1ncnc2c1c(C#N)cn2C1OC(CO)C(O)C1O (stereo not drawn) | -1.2% | -23.7% | -23.4% | 15.7% | -17.5% | -5.95%
12 | COc1ccc(NCC(=O)Nn2c(-c3ccccc3)nc3ccccc3c2=O)cc1 | -37% | -48.2% | 4% | 0.4% | 4.15% | -18.4%
13 | CCN(c1ccccc1)c1cc2c(cc1[N+](=O)[O-])no[n+]2[O-] | 97.1% (active) | 96.9% (active) | 98.3% (active) | 96.6% (active) | 98.1% (active) | 97.1% (active)
14 | COC1CC(C)(NC(=O)C(F)(F)F)C2OC(c3ccccc3)OCC2O1 (stereo not drawn) | -25% | -17.7% | -41.4% | -35% | -3.85% | -9.65%
15 | O=C(O)CCC(=O)NNc1nc2ccccc2s1 | 22.1% | 2% | 29.1% | 19.8% | -13.2% | 44.4%
16 | O=C(O)[C@H]1C[C@H](O)CCN1 | -30.4% | -8.65% | -34.2% | 1.25% | -3.85% | -10.6%
17 | CC(=O)OC(C)C(=O)C1c2cccc(O)c2C(=O)c2c(O)cc(C)cc21 (stereo not drawn) | 35.6% | 19.1% | 19.9% | 31.4% | 23.9% | 26.6%
18 | O=[N+]([O-])c1ccc(OCCSc2ccccc2)cc1 | 9% | 33% | 55% | 12.6% | 60.2% | 12.8%
19 | CCCCCCc1ccc2c3cccc4cccc(c5cccc1c52)c43 | -9.25% | -15.6% | -22.1% | -34.2% | -11.1% | -25.6%

Row | SMILES | growth inhibition [1] | growth inhibition [2] | growth inhibition [3] | growth inhibition [4] | growth inhibition [5] | growth inhibition [6]
20 | O=C1C(CCCS)C(c2ccccc2)=NN1c1ccccc1 (stereo not drawn) | 54.9% | 3.9% | 18.4% | -12.8% | 0.45% | 39%
21 | CN(C)c1ccc(/C=N\N=C\c2ccco2)cc1 | 7.65% | -3.2% | 22.6% | -40.2% | -7.55% | 10.1%
22 | O=C1Oc2cc3c(c4cccc1c24)OCN(c1ccc(Cl)cc1)C3 | 38.6% | 29.9% | 53.1% | 33% | 33% | 37.5%
23 | Nc1nc(N)c(N=Nc2ccccc2[N+](=O)[O-])c(=O)[nH]1 | 5.85% | -15.8% | 2.4% | -4.95% | 11.1% | -1.05%
24 | CCOC(=O)CCC(NC(=O)OCc1ccccc1)C(=O)NC(CCC(=O)OCC)C(=O)NC(CCC(=O)OCC)C(=O)NC(CCC(=O)OCC)C(=O)NC(CCC(=O)OCC)C(=O)NC(CCC(=O)OCC)C(=O)NC(CCC(=O)OCC)C(=O)OCC (stereo not drawn) | -23.8% | -16.5% | -10.2% | 26.2% | -10.7% | 2.2%
25 | C/C(=N/NC(=S)N1CCCCCC1)c1ccccc1O | -63.5% | -40.4% | 5.6% | 45.4% | -12.8% | 34.8%
26 | O=C(CC[N+](=O)[O-])OCC1OC(OC(=O)CC[N+](=O)[O-])C(O)C(O)C1O (stereo not drawn) | 23% | 0.85% | 28.4% | 34.1% | 14.8% | 38.8%
27 | CC(Nc1ccc([N+](=O)[O-])cc1)S(=O)(=O)O (stereo not drawn) | 7.4% | -0.2% | 13.4% | 16.6% | 12.4% | 18.4%
28 | COc1cc2c(cc1OC)C(=O)C1(C2)[C@H](c2ccccc2)C2C(=O)c3cc(OC)c(OC)cc3C2[C@H]1c1ccccc1 (stereo partly drawn) | -2.5% | 3.25% | 29.9% | 17.6% | 46% | 23.1%
29 | O=C(NCCCCC(Br)C(=O)O)c1ccccc1 (stereo not drawn) | -30% | -5.5% | -33.4% | -53.2% | -1.55% | -34.9%
30 | O=C(Nc1ccccc1C(=O)NCc1ccccc1)/C(=C/c1ccccc1)NC(=O)c1ccccc1 | 7.25% | 6.9% | -0.95% | 4.05% | 6.8% | -34.7%
31 | CCCCN1C(=O)C(CC(=O)OCC)SC1=S (stereo not drawn) | -8.35% | -28.7% | -19.9% | -7.8% | -18.2% | -14.3%
32 | CCN(CC)c1cc2oc(=O)cc(C)c2cc1NC(=O)c1cc([N+](=O)[O-])cc([N+](=O)[O-])c1 | -0.6% | -0.7% | -2.1% | -0.4% | 0% | 15.3%
33 | NNC(=O)CSCC(=O)NN | -1.9% | -2.05% | -3.25% | -9.75% | 1.2% | -5.35%
34 | CC/C(CCC(=O)OC)=N/Nc1ccc([N+](=O)[O-])cc1[N+](=O)[O-] | 4.05% | 7.25% | 6.9% | -22.6% | -5.9% | -10.6%
35 | Cc1ccc(-c2c3nc(c(-c4ccc(C)cc4)c4ccc([nH]4)c(-c4ccc(OCC5COC(C)(C)O5)cc4)c4nc(c(-c5ccc(C)cc5)c5ccc2[nH]5)C=C4)C=C3)cc1 (stereo not drawn) | -58.3% | -32.9% | -50.3% | -23.9% | -40.5% | -66.7%
36 | NS(=O)(=O)c1cccc([N+](=O)[O-])c1 | 21.1% | 5% | 6.7% | 5.95% | -2.5% | -13.1%
37 | Nc1ccc(CCCCc2nc(N)nc(N)c2-c2ccc(Cl)c(Cl)c2)cc1 | 36.5% | 77% (active) | 88.8% (active) | 9.1% | 14.9% | 60.5%
38 | O=C(O)c1ccc2c([N+](=O)[O-])cccc2n1 | 33.5% | 19.2% | 14.3% | -44% | 1.15% | 19.9%

Source: PubChem BioAssay (NCI)
